# Assay results reported in PubChem BioAssay AID1645838 (ICCB-Longwood Screening Facility, Harvard Medical School, 2021).
# Values joined by “and” are separate entries in the source; they are usually repeats but may differ in a detail not shown here. Identical values can stand only once. In all, about 2,000 compounds went through this assay and about 100 (5%) were called active. Cut-off read from the data, not from the text of the source: active = z-score above about 2; inactive = the rest. For the sample, actives were picked, then their nearest neighbours and some compounds at random.
# Assay: modulators of mitochondrial supercomplex assembly, cell-based, luminescence, Hoechst nuclei count (AID 1645838);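 note: control cybrid cells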;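 for z-score: higher means more mitochondrial supercomplex formation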
# Settings: Cells, luminescence/Hoechst cell count ratio, supercomplex reporter; for z-score: stronger effect = higher value; for cell count: measured here: cell number, Hoechst nuclei count
# [1] = library stock concentration (final well concentration not given) 80 uM
# [2] = library stock concentration (final well concentration not given) 400 uM
# [3] = library stock concentration (final well concentration not given) 2 mM
# [4] = library stock concentration (final well concentration not given) 10 mM
# [5] = library stock concentration (final well concentration not given) 46 uM
# [6] = library stock concentration (final well concentration not given) 278 uM
# [7] = library stock concentration (final well concentration not given) 1.67 mM
compound,measurement,setting,value
CCCCC/C=C\C/C=C\C/C=C\C/C=C\CCCC(=O)NC(CO)CO,z-score,,4 (active)
same,cell count,,4470
CCCCC/C=C\C/C=C\C/C=C\C/C=C\CCCC(=O)N[C@@H](C)CO,z-score,,0.0527 (inactive)
same,cell count,,5800
CCCCC/C=C\C/C=C\C/C=C\C/C=C\CCCC(=O)N[C@H](C)CO,z-score,,-0.466 (inactive)
same,cell count,,6100
CNCCCCCCN(C)N(O)N=O,z-score,,0.0102 (inactive)
same,cell count,,6050
CCCCCCC(=O)O[C@H]1CC[C@H]2[C@@H]3C=CC4=CC(=O)CC[C@]4(C)[C@H]3CC[C@]12C,z-score,,-0.283 (inactive)
same,cell count,,5360
COC1C(OC(=O)NC(=O)CCl)CC[C@]2(CO2)[C@@H]1[C@@]1(C)OC1CC=C(C)C (stereo not given in full),z-score,[1],-0.0262 (inactive)
same,z-score,[2],0.199 (inactive)
same,z-score,[3],1.06 (inactive)
same,z-score,[4],2.72 (active)
same,cell count,[1],3980
same,cell count,[2],3760
same,cell count,[3],3110
same,cell count,[4],1800
c1cc2cc(N3CCNCC3)ccc2cn1,z-score,,0.406 (inactive)
same,cell count,,4610
CCCCC/C=C\C/C=C\C/C=C\C/C=C\CCCC(=O)NCCc1ccc(O)c(O)c1,z-score,,0.0355 (inactive)
same,cell count,,5380
CS(=O)CCCCN=C=S (stereo not given),outcome,library stock 10 mM,inactive; censored for cell count
same,z-score,[1],-0.41 (inactive)
same,z-score,[2],-0.338 (inactive)
same,z-score,[3],0.15 (inactive)
same,cell count,[1],6580
same,cell count,[2],6460
same,cell count,[3],5610
CCCCC/C=C\C/C=C\CCCCCCCC(=O)NCCO,outcome,,inactive; censored for cell count
CCCCCCC(=O)CCCCCC/C=C/C[C@@H](O)[C@H](O)[C@@](N)(CO)C(=O)O,z-score,,5.47 (active)
same,cell count,,4740
CCCCCCCC/C=C\CCCCCCCC(=O)N[C@H](C)CO,z-score,,0.127 (inactive)
same,cell count,,5170
CCCCC/C=C\C/C=C\C/C=C\C/C=C\CCCC(=O)Nc1ccc([N+](=O)[O-])cc1,z-score,,-0.128 (inactive)
same,cell count,,5210
CCCCC/C=C\C/C=C\C/C=C\C/C=C\CCCC(=O)NCCc1c[nH]c2ccc(O)cc12,z-score,,1.36 (inactive)
same,cell count,,5300
O=NN(O)N1CCC[C@H]1C(=O)O,z-score,,-0.00248 (inactive)
same,cell count,,5130
CN=C(NS(=O)(=O)c1ccc(Cl)cc1)N1C[C@@H](c2ccccc2)C(c2ccc(Cl)cc2)=N1,z-score,,-0.26 (inactive)
same,cell count,,5290
Cc1sc2c(c1C)C(c1ccc(Cl)cc1)=NC(CC(N)=O)c1nnc(C)n1-2 (stereo not given),z-score,[5],0.632 (inactive)
same,z-score,[6],2.69 (active)
same,z-score,[7],7.71 (active)
same,z-score,[4],10.6 (active)
same,cell count,[5],5970
same,cell count,[6],4460
same,cell count,[7],2880
same,cell count,[4],2360
Cc1sc2c(c1C)C(c1ccc(Cl)cc1)=NC(CC(=O)OC(C)(C)C)c1nnc(C)n1-2 (stereo not given),z-score,[1],1.22 (inactive)
same,z-score,[2],2.15 (active)
same,z-score,[3],4.36 (active)
same,z-score,[4],5.69 (active)
same,cell count,[1],5120
same,cell count,[2],4600
same,cell count,[3],3540
same,cell count,[4],2860
Cc1sc2c(c1C)C(c1ccc(Cl)cc1)=NC(CC(=O)Nc1ccc(O)cc1)c1nnc(C)n1-2 (stereo not given),z-score,[1],1.4 (inactive)
same,z-score,[2],3.81 (active)
same,z-score,[3],7.81 (active)
same,z-score,[4],8.99 (active)
same,cell count,[1],5230
same,cell count,[2],4010
same,cell count,[3],2830
same,cell count,[4],2330
C[N@@+]1(CC2CC2)CC[C@]23c4c5ccc(O)c4OC2C(=O)CC[C@@]3(O)C1C5 (stereo not given in full),z-score,[1],0.853 (inactive)
same,z-score,[2],0.439 (inactive)
same,z-score,[3],1.12 (inactive)
same,z-score,[4],0.0218 (inactive)
same,cell count,[1],4560
same,cell count,[2],4560
same,cell count,[3],3990
same,cell count,[4],4440
CN=C(NS(=O)(=O)c1ccc(Cl)cc1)N1CC(c2ccccc2)C(c2ccc(Cl)cc2)=N1 (stereo not given),z-score,,0.263 (inactive)
same,cell count,,4560
CCCC(=O)N[C@H]1CCOC1=O,z-score,,-0.00429 (inactive)
same,cell count,,5280
O=C1C(=O)c2cccc3cccc1c23,outcome,library stock 10 mM,inactive; censored for cell count
same,z-score,[1],-0.293 (inactive)
same,z-score,[2],-0.13 (inactive)
same,z-score,[3],0.0237 (inactive)
same,cell count,[1],5390
same,cell count,[2],5120
same,cell count,[3],4940
CCCCC/C=C\C/C=C\C/C=C\C/C=C\CCCC(=O)OCCN,z-score,,-1.23 (inactive)
same,cell count,,5760
COc1nc(C)nc(NC(=O)NS(=O)(=O)c2ccccc2Cl)n1,z-score,[5],0.223 (inactive)
same,z-score,[6],0.421 (inactive)
same,z-score,[7],0.438 (inactive)
same,z-score,[4],0.591 (inactive)
same,cell count,[5],6660
same,cell count,[6],6640
same,cell count,[7],6690
same,cell count,[4],6980
NC(=NCCCC(N)C(=O)O)N[N+](=O)[O-] (stereo not given),z-score,[5],-0.276 (inactive)
same,z-score,[6],-0.202 (inactive)
same,z-score,[7],-0.093 (inactive)
same,z-score,[4],-0.00821 (inactive)
same,cell count,[5],5020
same,cell count,[6],4960
same,cell count,[7],5010
same,cell count,[4],4490
O=C(NC(COc1ccc2[nH]c(=O)[nH]c2c1)c1ccccc1)c1cccn(Cc2ccc(F)c(F)c2)c1=O (stereo not given),z-score,[1],-0.974 (inactive) and -0.18 (inactive)
same,z-score,[2],-0.76 (inactive) and -0.318 (inactive)
same,z-score,[3],-0.629 (inactive) and -0.22 (inactive)
same,z-score,[4],-0.746 (inactive) and -0.664 (inactive)
same,cell count,[1],5360 and 6280
same,cell count,[2],4530 and 6370
same,cell count,[3],5030 and 6190
same,cell count,[4],4470 and 5840
CCCN(CCCN)N(O)N=O,z-score,,0.0434 (inactive)
same,cell count,,5220
COc1ccc2cc(C(C#N)OC(=O)OCC3OC3c3ccccc3)ccc2c1 (stereo not given),z-score,,-0.334 (inactive)
same,cell count,,4870
CCCCCCCCCCCCCCCCOC[C@@H](O)COP(=O)([O-])OCC[N+](C)(C)C,z-score,,-1.65 (inactive)
same,cell count,,5770
CCCC[C@@H](C)C(OC(=O)C[C@@H](CC(=O)O)C(=O)O)C(C[C@@H](C)C[C@H](O)CCCC[C@@H](O)C[C@H](O)[C@H](C)N)OC(=O)C[C@@H](CC(=O)O)C(=O)O (stereo not given in full),z-score,,-0.0113 (inactive)
same,cell count,,5860
NCCc1c(Cl)cccc1Cl,z-score,[1],0.124 (inactive)
same,z-score,[2],0.256 (inactive)
same,z-score,[3],0.163 (inactive)
same,z-score,[4],-0.533 (inactive)
same,cell count,[1],5290
same,cell count,[2],5420
same,cell count,[3],5540
same,cell count,[4],5250
CCCCCCCCCCCCCCCC(=O)OC[C@H](COP(=O)([O-])OCC[N+](C)(C)C)OC(=O)CCCC=O,z-score,,0.248 (inactive)
same,cell count,,4750
Cc1nc(-c2ccc(-c3ccc(C(=O)N4CCc5cc6c(cc54)C4(CCN(C)CC4)CO6)cc3)c(C)c2)no1,z-score,[1],-0.255 (inactive)
same,z-score,[2],0.0819 (inactive)
same,z-score,[3],-0.0801 (inactive)
same,z-score,[4],3.86 (active)
same,cell count,[1],5300
same,cell count,[2],5160
same,cell count,[3],5100
same,cell count,[4],1770
CC1CNCCc2ccc(Cl)cc21 (stereo not given),z-score,[1],-0.315 (inactive)
same,z-score,[2],-0.24 (inactive)
same,z-score,[3],-0.135 (inactive)
same,z-score,[4],-0.0867 (inactive)
same,cell count,[1],6030
same,cell count,[2],5570
same,cell count,[3],5830
same,cell count,[4],5720
